Compound activity from PubChem BioAssay.
In the library only some 1.8% were active in any assay of this set; here they are far more common.
PGE2 EP2 inh: EP2 receptor (human) inhibition | inhibition, % at 25 µM | P43116 | C6 glioma cells expressing human EP2, cAMP TR-FRET; cells stimulated with saturating PGE2 | 260,000 compounds, 0.52% hits;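 active means percent inhibition above 40 after rounding to a whole number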;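 further: rat C6 glioma host cells with rolipram phosphodiesterase inhibitor present; the protocol text gives 20 µM as final concentration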
Target sequence (P43116 whole entry, looked up): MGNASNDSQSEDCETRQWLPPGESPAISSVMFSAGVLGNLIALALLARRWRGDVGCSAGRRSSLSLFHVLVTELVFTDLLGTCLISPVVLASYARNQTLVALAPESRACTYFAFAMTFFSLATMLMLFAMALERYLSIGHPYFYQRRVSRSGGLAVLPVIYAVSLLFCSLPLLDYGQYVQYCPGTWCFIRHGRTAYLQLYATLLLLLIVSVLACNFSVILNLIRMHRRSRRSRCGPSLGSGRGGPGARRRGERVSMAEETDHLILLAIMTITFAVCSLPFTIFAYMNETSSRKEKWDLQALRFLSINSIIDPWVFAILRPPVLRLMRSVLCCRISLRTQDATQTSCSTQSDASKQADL
eIF4E-4G inh: inhibitors of eIF4E and eIF4G interaction in translation initiation; P63073+Q04637; TR-FRET eIF4E-eIF4GI(517-606) binding, 2 h; inhibition, % at 21.7 µM; 220,000 compounds, 0.37% hits; AID 782;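 active means inhibition above about 30%, limit read from the data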
PERK inh: human PERK inhibition, primary cell-based screen; Q9NZJ5; CHO PERK-DD fusion, SEAP luminescence translation reporter; inhibition, % at 5.6 µM; 220,000 compounds, 0.17% hits; AID 1416;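 active means inhibition above the mean inhibition of all tested compounds plus 3 SD, set separately per screening campaign, cut at about 2.9% in these data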;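 further: PERK kinase domain activated by AP20187 dimerizer at 100 nM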
EP2 modulator: modulators of human EP2 prostaglandin E2 receptor | P43116 | EP2-expressing cells, cAMP HTRF FRET, PGE2 co-stimulation | induction, % at 25 µM | 260,000 compounds, 0.83% hits | AID 940;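 active means compounds whose cAMP rise, as percent of the full-agonist control response, exceeds 60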;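 further: rat C6 glioma line stably carrying human EP2 under a CMV promoter; the protocol text gives 20 µM as final concentration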
EP2 cAMP induct: EP2 receptor cAMP induction, counter-screens negative; shares compounds with EP2 modulator; C6 glioma EP2 cells, cAMP HTRF induction; plus low (about EC15) PGE2 agonist; calls only at 20 µM (by protocol); 1,300 compounds, 47% hits; AID 1080;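 active means cAMP induction above 50% in the main assay while under 30% in all four parallel counter assays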;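 further: rat C6 glioma cells stably expressing human EP2 receptor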
Each line names hits and unclear results; the compound was inactive in the other large screens (follow-up assays come after a bar, where shown).

Cc1ccc2nc(SCC(=O)Nc3cccc(F)c3)[nH]c2c1	none (no result: eIF4E-4G inh, PERK inh)
COc1ccc(OCC(=O)Nc2ccc(S(=O)(=O)N3CCOCC3)cc2)cc1	none
CCSc1ccccc1C(=O)Nc1ccc([N+](=O)[O-])cc1OC	EP2 modulator 66 | EP2 cAMP induct inactive
O=C(OCc1ccccc1Cl)c1ccccc1C(=O)c1ccccc1	EP2 modulator 82 | EP2 cAMP induct active
CCC1COC(c2cccn2Cc2ccc(Cl)cc2)=N1 (centres undefined)	EP2 modulator 65 | EP2 cAMP induct inactive
CC1CCN(Cc2ccc(N)cc2)CC1	none (no result: eIF4E-4G inh, PERK inh)
C=CCc1cc(C=O)cc(OC)c1OCc1ccc(Cl)cc1	EP2 modulator 83 | EP2 cAMP induct active
O=C(NCc1ccc(F)cc1)c1ccccc1OCc1ccccc1	EP2 modulator 81 | EP2 cAMP induct active
Cc1nc(-c2ccccc2)cc(=O)[nH]1	none
COc1cc(C=O)ccc1OC(=O)c1ccc(C(C)C)cc1	EP2 modulator 74 | EP2 cAMP induct inactive
CCn1c(=O)c(C(=O)NCCCl)c(O)c2ccccc21	none (no result: eIF4E-4G inh, PERK inh)
CCOC(=O)C(=O)Nc1nc2ccc(OC)cc2s1	none (no result: eIF4E-4G inh, PERK inh)
O=C(CSc1ncccn1)Nc1ncc(Cc2cccc3ccccc23)s1	none (no result: eIF4E-4G inh, PERK inh)
O=C(CN1CCC(O)(c2cccnc2)CC1)Nc1ccccc1Cl	none (no result: PGE2 EP2 inh, eIF4E-4G inh, PERK inh)
COc1ccc(NC(=O)CSc2nnc3c(C)cc4cc(OC)ccc4n23)c(OC)c1	none (no result: eIF4E-4G inh, PERK inh)
CCSc1nnc(-c2ccccc2N)c(=O)[nH]1	none
CN1CCN(CC(=O)N2c3ccccc3C(C)(c3ccccc3)CC2(C)C)CC1 (centres undefined)	none
Cc1ccc(C(=O)c2coc3ccc(OCC(=O)O)cc23)cc1	EP2 modulator 69 | EP2 cAMP induct active
CC(=O)Nc1ccc(N=Cc2nc(-c3ccc(C)cc3)oc2O)cc1	none
Cc1ccc(C(=O)C2=C(O)C(=O)N(CCCn3ccnc3)C2c2ccc(OC(C)C)cc2)o1 (centres undefined)	EP2 modulator 65 | EP2 cAMP induct inactive
c1ccc(-c2nn3c(-c4ccccc4)nnc3s2)cc1	EP2 modulator 74 | EP2 cAMP induct active
O=C(O)CCCCC(=O)Nc1nc(-c2ccccc2)cs1	none (no result: eIF4E-4G inh, PERK inh)
Cc1cc(C)c2cc(C)c(SCC(=O)NCc3ccco3)nc2c1	EP2 modulator 77 | EP2 cAMP induct active
CC1=C(C#N)CCC(=O)N1Cc1c(F)cccc1Cl	none
COC(=O)c1c(-c2ccc(F)cc2)csc1NC(=O)C1CCCO1 (centres undefined)	EP2 modulator 66 | EP2 cAMP induct inactive
COc1ccc(-n2c(=S)[nH]c3c(oc4ccccc43)c2=O)cc1	EP2 modulator 68 | EP2 cAMP induct inactive
COc1ccc(S(=O)(=O)N2CCCC2C(=O)Nc2cccc(C)c2C)cc1 (centres undefined)	none (no result: eIF4E-4G inh, PERK inh)
CC(Sc1nc(-c2ccccc2)cc(C(F)(F)F)n1)C(=O)Nc1ccccc1Br (centres undefined)	none (no result: eIF4E-4G inh, PERK inh)
COc1ccc(C(=O)/C(=C/O)N=Nc2ccc(F)cc2)cc1	EP2 modulator 69 | EP2 cAMP induct active
CCSCC1COC(c2cccn2Cc2ccc(C)cc2)=N1 (centres undefined)	none
CCOC(=O)c1cnn(-c2nc(-c3ccc(F)cc3)cs2)c1C(F)(F)F	EP2 modulator 65 | EP2 cAMP induct inactive
CCc1ccccc1NC(=O)CSc1nnc(-c2cccnc2)n1C	none (no result: eIF4E-4G inh, PERK inh)
Cc1sc2ncnc(SCC#N)c2c1C	none
Cc1noc(C)c1COC(=O)C(c1ccccc1)c1ccccc1	EP2 modulator 75 | EP2 cAMP induct inactive
O=[N+]([O-])c1ccc(Cl)c2c1C1C=CCC1C(c1ccccn1)N2 (centres undefined)	EP2 modulator 75 | EP2 cAMP induct active
COc1ccccc1CN1CCN(Cc2ccnc(N3CCCC3)n2)CC1	none (no result: eIF4E-4G inh, PERK inh)
O=c1nc(-c2ccccc2)cc(-c2ccccc2)[nH]1	EP2 modulator 65 | EP2 cAMP induct inactive
COc1ccc(C2=Nn3c(nnc3-c3ccccc3)SC2)cc1OC	EP2 modulator 70 (no result: eIF4E-4G inh) | EP2 cAMP induct inactive
O=C(Cc1ccc(F)cc1)NCCc1nc(-c2ccncc2)n[nH]1	none (no result: eIF4E-4G inh, PERK inh)
COc1ccccc1CN(Cc1cc(OC)c2c(c1)OCO2)CC1CCCO1 (centres undefined)	none (no result: eIF4E-4G inh, PERK inh)
COc1ccc(C(=O)O)cc1NC(=S)NC(=O)c1ccc(-c2ccc(Cl)cc2)o1	EP2 modulator 95 | EP2 cAMP induct active
Cc1sc2ncnc(Sc3ccccc3C(=O)O)c2c1C	EP2 modulator 72 | EP2 cAMP induct inactive
O=C(/C=C/c1ccco1)NC(=S)N1CCN(c2ccccn2)CC1	none (no result: eIF4E-4G inh, PERK inh)
Cc1ccc(S(=O)(=O)c2c(C)cc(C)nc2N2CCCCC2)cc1	EP2 modulator 70 | EP2 cAMP induct active
COc1ccc2c(-c3ccccc3)cc(N3CCOCC3)nc2c1	EP2 modulator 77 | EP2 cAMP induct active
CCn1c2c(c3cc(OCC(C)C)ccc31)CCCC2=O	EP2 modulator 74 | EP2 cAMP induct active
CCc1nnc(NS(=O)(=O)c2ccc(NC(=S)NC(=O)c3ccccc3)cc2)s1	none
CCCC(=O)O[C@H]1C[C@@H](C)N(C(=O)c2ccccc2)c2ccc(C)cc21	EP2 modulator 76 | EP2 cAMP induct inactive
COC(=O)C1=NN(c2ccccc2)C2(S1)SC(C(C)=O)=C(C)N2c1ccccc1 (centres undefined)	none
O=C(NC1CCCCC1)C(c1ccc(F)cc1)N(Cc1ccco1)C(=O)Cc1ccsc1 (centres undefined)	none (no result: eIF4E-4G inh, PERK inh)
COc1ccc(N=Nc2nc(-c3ccccc3)c(-c3ccccc3)[nH]2)cc1	none
Cc1ccc(S(=O)(=O)c2ccc(Oc3cccc(C)c3)cc2)cc1	EP2 modulator 78 | EP2 cAMP induct inactive
C=CCNc1nc(N2CCCCC2)nc(N2CCCCC2)n1	none (no result: eIF4E-4G inh, PERK inh)
c1ccc2c(N3CCCCC3)nc(N3CCCC3)nc2c1	none
CC(=O)c1ccc(S(=O)(=O)NCCCC(=O)NCCc2ccccn2)cc1	EP2 modulator 71 | EP2 cAMP induct inactive
Cc1cc(/C=C/C2=CCN(C)CC2)c(C)n1C1CC1	none (no result: PGE2 EP2 inh, eIF4E-4G inh, PERK inh)
CCOC(=O)c1cc2sc(C)cc2n1C(C)C(=O)OCC (centres undefined)	EP2 modulator 65 | EP2 cAMP induct inactive
Cc1ccc(Oc2nc(-c3ccccc3)ncc2S(C)(=O)=O)cc1	EP2 modulator 75 | EP2 cAMP induct inactive
CC(C)N(C(=O)CN1C(=O)[C@@H]2CCCN2C(=O)c2ccccc21)C(C)C	none (no result: eIF4E-4G inh, PERK inh)
C=CCc1cc(C=O)cc(OCC)c1OCc1ccc(Cl)cc1	EP2 modulator 87 | EP2 cAMP induct active
Cc1nnc(SCC(=O)NC2CCCCC2)n1C1CCCCC1	none | EP2 cAMP induct inactive
Cc1ccccc1N=C1SCC(=O)N1Cc1ccccc1	EP2 modulator 67 | EP2 cAMP induct active
CC(C)OC(=O)c1c(NC(=O)c2ccco2)sc2c1CCCCC2	none | EP2 cAMP induct inactive
COc1ccc(-n2c(COc3ccc(Cl)cc3)nnc2SCc2ccc(C#N)cc2)cc1	none | EP2 cAMP induct inactive
Cc1cc(C)c2c(=O)n(CC(=O)Nc3ccc(Br)c(C)c3)sc2n1	none
